Reference: PubChem BioAssay (NCI)
About 83,000 compounds went through this panel and 20% of them were active in at least one assay; those are over-represented in the sample as a whole.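 Single-dose data. Exposure time 48 hours. Values below 10 considered active.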 Unmarked numbers belong to inactive results. The source made the active and inactive calls.

Tests used:
Assay in all cases: NCI-60 one-dose screen, 48 h (100 = growth as untreated, 0 = no growth, -100 = all killed)
Conditions in all cases: 10 µM unless noted
NCI-H23 lung = system: NCI-H23 lung
NCI-H226 lung = system: NCI-H226 lung
NCI-H322M lung = system: NCI-H322M lung
HOP-62 NSCLC = system: HOP-62 NSCLC
NCI-H460 lung = system: NCI-H460 lung
HOP-92 NSCLC = system: HOP-92 NSCLC
NCI-H522 lung = system: NCI-H522 lung
A549/ATCC NSCLC = system: A549/ATCC NSCLC
786-0 renal = system: 786-0 renal
COLO 205 colon = system: COLO 205 colon
DU-145 prostate = system: DU-145 prostate
K-562 leukemia = system: K-562 leukemia
MALME-3M melanoma = system: MALME-3M melanoma
MDA-MB-231 breast = system: MDA-MB-231 breast
RXF 393 renal = system: RXF 393 renal
SF-268 CNS = system: SF-268 CNS
SF-295 CNS = system: SF-295 CNS
SF-539 CNS = system: SF-539 CNS
UACC-257 melanoma = system: UACC-257 melanoma
M14 melanoma = system: M14 melanoma

| SMILES | growth (NCI-H23 lung) | growth (NCI-H226 lung) | growth (NCI-H322M lung) | growth (HOP-62 NSCLC) | growth (NCI-H460 lung) | growth (HOP-92 NSCLC) | growth (NCI-H522 lung) | growth (A549/ATCC NSCLC) | growth (786-0 renal) | growth (COLO 205 colon) | growth (DU-145 prostate) | growth (K-562 leukemia) | growth (MALME-3M melanoma) | growth (MDA-MB-231 breast) | growth (RXF 393 renal) | growth (SF-268 CNS) [%] | growth (SF-295 CNS) | growth (SF-539 CNS) | growth (UACC-257 melanoma) | growth (M14 melanoma) |
| --- | --- | --- | --- | --- | --- | --- | --- | --- | --- | --- | --- | --- | --- | --- | --- | --- | --- | --- | --- | --- |
| CN(C)CCN1C(=O)c2cccc3c(N)ccc(c23)C1=O | 44.3% | 23.9% | 58.5% | 58.1% | -5.38% (active) | 19.9% | 7.81% (active) | 6.47% (active) | 36.9% | 8.15% (active) | 25.9% | 2.08% (active) | 46.7% | 58.3% | 4.79% (active) | 17.5 | 21.4% | 19.4% | 9.42% (active) | 34.4% |
| Cn1cc(C(=O)c2nc(-c3c[nH]c4ccc(Br)cc34)no2)c2cc(F)ccc21 | 84.9% | 81.5% | 95.7% | 103% | 97% | 85.4% | 90.5% | 104% | 103% | 98.3% | 106% | 102% | 96.1% | 89% | 109% | 99.2 | 97.6% | 99.1% | 99.7% | 100% |
| O=C1c2cc3c(cc2-c2c1c1cc(F)c(F)cc1c(=O)n2CCCn1ccnc1)OCO3 | -11.2% (active) | -59.4% (active) | 14.5% | 1.96% (active) | -26% (active) | -7.1% (active) | -26.9% (active) | -93.5% (active) | 8.02% (active) | -4.37% (active) | 9.97% (active) | 8.61% (active) | -4.79% (active) | 13.9% | -22.4% (active) | 13.4 | -12.4% (active) | -19.7% (active) | -28.9% (active) | 8.25% (active) |
| O=Nc1c(O)c(Cl)cc2ccccc12 | 92.3% | 78.9% | 102% | 75.1% | 90.3% | 112% | 50.1% | 93% | 105% | 70.9% | 101% | 54.3% | 90.8% | 74.3% | 67.4% | 82.5 | 111% | 89.2% | 75.8% | 85.7% |
| O=C(COc1cccc(/C=C2\COc3ccccc3C2=O)c1)Nc1nccs1 | 13.4% | 95.4% | 99.3% | 83.3% | 87.9% | -3.51% (active) | -30.5% (active) | 101% | 95.5% | 87.3% | 96.6% | -80.5% (active) | 54.2% | 83.7% | 48.3% | 70.1 | 112% | 83.7% | 86% | -78.2% (active) |
| COc1ccc(-c2nn(-c3ccc(Cl)cc3)cc2-c2nc3ccccc3[nH]2)cc1 | 89.1% | 91.4% | 102% | 113% | 88.1% | 97% | 67.7% | 95.4% | 103% | 101% | 120% | 89% | 98.5% | 73% | 94.7% | 94.7 | 98.1% | 106% | 101% | 90% |
| CNC(=O)c1cc(Oc2ccc(NC(=O)Nc3ccc(Cl)c(SC)c3)c(F)c2)ccn1 | 29.7% | 40.4% | 74.5% | 62.1% | 58.2% | 48.8% | 17.5% | 39.9% | 88.5% | 24.4% | 72.1% | 18.1% | 27.5% | 50.1% | 85.9% | 50.6 | 34% | 47.3% | 28.1% | 29.7% |
| O=C(O)COc1ccc(Cl)cc1C1CCCCC1 | 102% | 92.8% | 101% | 106% | 96.3% | 111% | 99% | 93.2% | 106% | 119% | 110% | 91.8% | 104% | 98.5% | 102% | 102 | 109% | 107% | 114% | 102% |
| O=C(N=Nc1c(O)[nH]c2ccc(Br)cc12)c1cc(-c2ccccc2)on1 | 96.9% | 99.8% | 108% | 102% | 101% | 96.8% | 85% | 103% | 105% | 125% | 110% | 109% | 89.5% | 100% | 117% | 100 | 97.1% | 97.6% | 110% | 104% |
| CSc1nc(NCCN2CCOCC2)c(C#N)c(-c2cccc([N+](=O)[O-])c2)n1 | 97.1% | 106% | 92.9% | 89.4% | 100% | 101% | 85.7% | 99.5% | 101% | 111% | 106% | 100% | 98.7% | 86.3% | 103% | 96.7 | 99.1% | 90.3% | 98.2% | 101% |
| Nc1ccc(-c2cc3c(Nc4ccc(Oc5cccc(C(F)(F)F)c5)c(Cl)c4)ncnc3s2)cc1 | 69.6% | 69% | 61.9% | 90.2% | 69.5% | 87.8% | 53.6% | 51.4% | 73.9% | 91.3% | 72.5% | 24.9% | 91.8% | 95.1% | 35.7% | 66.1 | 77.2% | 74.5% | 77% | 86.6% |
| CCOc1cc2ncc(C#N)c(Nc3ccc(OCc4cccc(F)c4)c(Cl)c3)c2cc1NC(=O)CCCCC1CCSS1 (stereo not given) | 101% | 88.9% | 90.8% | 94.4% | 98% | 78.9% | 66.4% | 73.6% | 89.1% | 103% | 97.4% | 80.3% | 125% | 96.2% | 97.9% | 95.7 | 106% | 108% | 81% | 93.1% |
| CN1CCN(CCCOc2cccc3nc(Nc4cc(Cl)cc(Cl)c4)ccc23)CC1 | 36.7% | -10.9% (active) | 3.59% (active) | 19.8% | -37% (active) | 3.95% (active) | -18.3% (active) | 0.988% (active) | 37.3% | -67.4% (active) | -23.8% (active) | -54.7% (active) | -53.5% (active) | -44.6% (active) | 38.8% | 16 | 40.2% | 7.62% (active) | -44.6% (active) | -55.7% (active) |
| CN(C)S(=O)(=O)c1cccc(-c2nc3sc4c(c3c(=O)[nH]2)CCCC4)c1 | 44.1% | 54% | 27.2% | 42.7% | 7.27% (active) | 11.4% | 54.7% | 25.8% | -37.1% (active) | 64.6% | 54.5% | 37.9% | 17.2% | 34.8% | 10.7% | 64.9 | 24.7% | 23% | 75% | 48% |
| O=C1NC(=S)NC(=O)C1CC(=O)n1c(-c2ccccc2)nc2ccccc21 | 97.2% | 86.1% | 94% | 79.9% | 101% | 108% | 96.9% | 97.7% | 104% | 111% | 113% | 98.6% | 93% | 88% | 110% | 93.8 | 96.3% | 94.1% | 111% | 99% |
| CSc1nc(Nc2cccc(NC(=O)CCl)c2)c(C#N)c(-c2cccc([N+](=O)[O-])c2)n1 | 40.3% | 42.2% | 97.4% | 86.5% | 86.8% | 40.7% | -55.9% (active) | 95.9% | 73.2% | 35.9% | 13.4% | 5.6% (active) | 37.3% | 68.4% | 43.7% | 34 | 95.4% | 73.3% | 84.6% | 48.7% |
